For test [1], the target named is Serine/threonine-protein kinase 26 (Homo sapiens) (UniProt Q9P289). The conditions noted are these: at 1 µM.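 Further: mean inhibition of MST4 kinase activity, reported from the GSK PKIS inhibitor-set screening panel.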
In test [2] the target is Serine/threonine-protein kinase PAK 1 (Homo sapiens) (UniProt Q13153). Particulars: at 0.1 µM.
For test [3] the target is unchanged. Particulars: at 1 µM.
In test [4] the target is Serine/threonine-protein kinase PAK 2 (Homo sapiens) (UniProt Q13177). The conditions noted are these: at 0.1 µM.
Sequence of Serine/threonine-protein kinase PAK 2 (Homo sapiens) (Q13177 whole entry): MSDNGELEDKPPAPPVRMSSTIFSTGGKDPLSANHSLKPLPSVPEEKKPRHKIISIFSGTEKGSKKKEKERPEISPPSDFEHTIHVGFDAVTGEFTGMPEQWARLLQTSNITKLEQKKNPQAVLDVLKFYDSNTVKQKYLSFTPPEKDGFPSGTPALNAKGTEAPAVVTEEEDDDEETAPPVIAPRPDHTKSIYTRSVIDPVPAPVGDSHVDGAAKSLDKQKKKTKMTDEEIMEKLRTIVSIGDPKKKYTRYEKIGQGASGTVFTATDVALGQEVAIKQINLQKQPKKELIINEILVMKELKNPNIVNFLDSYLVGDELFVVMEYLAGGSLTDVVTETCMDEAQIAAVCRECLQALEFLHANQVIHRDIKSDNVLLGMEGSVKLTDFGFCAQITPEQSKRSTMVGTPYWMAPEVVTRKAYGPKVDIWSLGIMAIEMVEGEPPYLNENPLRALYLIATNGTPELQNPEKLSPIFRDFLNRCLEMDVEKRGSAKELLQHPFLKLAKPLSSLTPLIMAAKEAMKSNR
Test [5] shares this target. Particulars: at 1 µM.
The target of test [6] is Serine/threonine-protein kinase PAK 3 (Homo sapiens) (UniProt O75914). The conditions noted are these: at 0.1 µM.
Sequence of Serine/threonine-protein kinase PAK 3 (Homo sapiens) (O75914 whole entry, looked up): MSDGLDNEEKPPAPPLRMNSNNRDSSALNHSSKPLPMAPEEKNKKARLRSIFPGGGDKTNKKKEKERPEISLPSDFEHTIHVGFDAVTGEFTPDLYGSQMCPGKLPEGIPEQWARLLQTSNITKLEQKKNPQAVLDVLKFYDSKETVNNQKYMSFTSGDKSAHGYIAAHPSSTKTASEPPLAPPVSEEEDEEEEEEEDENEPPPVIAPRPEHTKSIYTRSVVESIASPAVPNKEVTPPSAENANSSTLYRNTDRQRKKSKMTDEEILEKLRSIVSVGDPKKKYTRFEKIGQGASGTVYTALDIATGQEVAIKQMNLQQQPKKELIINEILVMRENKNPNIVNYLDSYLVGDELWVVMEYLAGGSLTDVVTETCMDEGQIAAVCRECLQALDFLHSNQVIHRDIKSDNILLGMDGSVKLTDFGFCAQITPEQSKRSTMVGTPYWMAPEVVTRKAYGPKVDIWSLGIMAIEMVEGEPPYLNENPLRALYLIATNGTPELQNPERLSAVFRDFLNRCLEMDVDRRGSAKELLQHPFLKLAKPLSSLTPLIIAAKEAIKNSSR
Test [7] shares this target. The conditions noted are these: at 1 µM.
For test [8], the target named is Serine/threonine-protein kinase PAK 5 (Homo sapiens) (UniProt Q9P286). The conditions noted are these: at 0.1 µM.
Sequence of Serine/threonine-protein kinase PAK 5 (Homo sapiens) (Q9P286 whole entry, looked up): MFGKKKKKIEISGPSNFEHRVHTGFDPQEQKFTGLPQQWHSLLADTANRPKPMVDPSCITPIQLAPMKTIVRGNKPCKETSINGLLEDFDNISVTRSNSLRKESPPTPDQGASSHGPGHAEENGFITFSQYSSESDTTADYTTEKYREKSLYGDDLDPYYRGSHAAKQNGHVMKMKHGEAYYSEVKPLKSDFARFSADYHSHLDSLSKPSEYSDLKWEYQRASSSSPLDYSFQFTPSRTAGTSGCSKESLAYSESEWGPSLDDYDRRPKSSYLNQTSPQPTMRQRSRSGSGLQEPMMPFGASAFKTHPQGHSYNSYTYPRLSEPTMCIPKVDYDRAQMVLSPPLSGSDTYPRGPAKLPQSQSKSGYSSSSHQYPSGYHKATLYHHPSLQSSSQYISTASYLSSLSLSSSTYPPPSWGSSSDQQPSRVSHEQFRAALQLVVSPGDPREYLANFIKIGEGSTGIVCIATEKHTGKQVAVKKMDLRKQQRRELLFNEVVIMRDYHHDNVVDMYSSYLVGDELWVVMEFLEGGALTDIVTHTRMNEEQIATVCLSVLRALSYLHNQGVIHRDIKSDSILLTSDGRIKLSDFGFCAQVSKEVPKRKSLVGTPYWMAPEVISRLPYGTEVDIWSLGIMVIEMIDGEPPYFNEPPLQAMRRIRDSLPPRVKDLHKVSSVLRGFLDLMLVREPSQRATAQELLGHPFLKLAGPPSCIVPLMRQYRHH
For test [9], the target named is Serine/threonine-protein kinase PAK 6 (Homo sapiens) (UniProt Q9NQU5). The conditions noted are these: at 0.1 µM.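 Further: mean PAK6 inhibition reported from the GSK PKIS screen.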
Sequence of Serine/threonine-protein kinase PAK 6 (Homo sapiens) (Q9NQU5 whole entry, looked up): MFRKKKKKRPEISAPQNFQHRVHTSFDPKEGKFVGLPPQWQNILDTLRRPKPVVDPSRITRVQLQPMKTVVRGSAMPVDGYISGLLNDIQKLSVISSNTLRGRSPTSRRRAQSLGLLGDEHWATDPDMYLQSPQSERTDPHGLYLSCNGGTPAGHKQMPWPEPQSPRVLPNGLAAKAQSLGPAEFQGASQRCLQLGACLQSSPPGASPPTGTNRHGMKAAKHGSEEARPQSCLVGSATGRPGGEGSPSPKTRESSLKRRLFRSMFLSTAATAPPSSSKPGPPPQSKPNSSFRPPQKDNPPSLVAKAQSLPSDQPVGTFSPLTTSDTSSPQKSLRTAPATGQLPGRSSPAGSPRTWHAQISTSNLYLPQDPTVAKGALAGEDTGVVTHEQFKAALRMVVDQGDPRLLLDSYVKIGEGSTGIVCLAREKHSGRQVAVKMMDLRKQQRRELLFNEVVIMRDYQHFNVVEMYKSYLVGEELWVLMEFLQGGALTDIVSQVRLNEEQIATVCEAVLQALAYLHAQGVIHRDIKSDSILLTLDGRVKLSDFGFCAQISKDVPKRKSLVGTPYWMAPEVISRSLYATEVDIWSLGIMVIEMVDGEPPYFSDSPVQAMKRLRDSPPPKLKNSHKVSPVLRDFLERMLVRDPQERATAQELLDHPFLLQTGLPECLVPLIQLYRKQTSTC
In test [10] the target is Serine/threonine-protein kinase PAK 5 (Homo sapiens) (UniProt Q9P286). Particulars: at 1 µM.

One may read the inhibition as the change of the read-out against control, counted positive when it falls.

Sequence of Serine/threonine-protein kinase 26 (Homo sapiens) (Q9P289 2-416 limits assumed): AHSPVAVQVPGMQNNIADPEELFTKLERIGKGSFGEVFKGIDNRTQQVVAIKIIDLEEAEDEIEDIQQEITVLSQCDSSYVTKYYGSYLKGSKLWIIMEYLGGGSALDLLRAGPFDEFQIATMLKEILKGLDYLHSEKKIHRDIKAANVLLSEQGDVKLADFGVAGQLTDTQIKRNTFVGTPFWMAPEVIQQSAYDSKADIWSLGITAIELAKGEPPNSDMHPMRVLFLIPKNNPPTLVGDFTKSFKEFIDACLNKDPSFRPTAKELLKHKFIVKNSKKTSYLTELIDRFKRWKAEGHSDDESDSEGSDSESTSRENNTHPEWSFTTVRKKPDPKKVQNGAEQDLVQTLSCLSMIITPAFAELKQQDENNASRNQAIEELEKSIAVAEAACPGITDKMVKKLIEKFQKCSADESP
Sequence of Serine/threonine-protein kinase PAK 1 (Homo sapiens) (Q13153 whole entry): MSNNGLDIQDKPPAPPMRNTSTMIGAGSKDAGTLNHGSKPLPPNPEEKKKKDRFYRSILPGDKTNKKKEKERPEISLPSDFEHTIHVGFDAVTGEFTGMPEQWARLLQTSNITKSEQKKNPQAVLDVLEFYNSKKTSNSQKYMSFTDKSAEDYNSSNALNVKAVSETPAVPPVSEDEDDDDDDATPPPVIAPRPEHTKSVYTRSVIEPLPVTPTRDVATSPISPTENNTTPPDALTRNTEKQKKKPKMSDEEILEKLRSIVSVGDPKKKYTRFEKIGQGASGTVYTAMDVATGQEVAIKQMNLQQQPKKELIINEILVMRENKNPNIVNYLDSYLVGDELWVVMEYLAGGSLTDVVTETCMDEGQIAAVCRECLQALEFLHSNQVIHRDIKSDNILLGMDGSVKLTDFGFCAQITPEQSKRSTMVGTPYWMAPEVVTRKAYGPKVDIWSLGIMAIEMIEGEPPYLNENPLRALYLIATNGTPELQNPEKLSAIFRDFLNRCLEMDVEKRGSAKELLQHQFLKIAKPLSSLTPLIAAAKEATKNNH

Consider `CCn1c(-c2nonc2N)nc2ccc(F)cc21`, for which the inhibition was determined as 3.36% in [1]; 12% in test [2]; 11.2% in test [3]; 3.1% in test [4]; 3.8% in [5]; 7.78% in [6]. For the same molecule, the inhibition in test [7] was 6.52%; in test [8] it was -1.6%; in test [9] it was 2.06%.
Take `Cc1ccc2c(c1)/C(=N/Nc1ccc(S(N)(=O)=O)cc1)C(=O)N2`: the inhibition in test [1] was 17.1%; in [2], -1.7%; in test [3] it was 5.13%; in [4], 0.16%; in test [5] it was -0.31%; in [6], 0.21%. In addition, the inhibition was -1.09% in test [7], -8.51% in test [8] and -4.78% in [9].
On to `CC(C)c1ccc2c(c1)NC(=O)/C2=N/Nc1ccc(S(N)(=O)=O)cc1`, for which the inhibition in [1] is 0.01%; in [2] it was -1.3%; in test [3] it was 3.93%; in test [4] it was -1.91%; in test [5], -1.73%; in [6] it was -1.11%. Besides, the inhibition in test [7] was 0.37%; in test [8], -6.19%; in test [10], -0.94%; in [9], -8.22%.
For the molecule `Cc1cc(Cl)cc2c1NC(=O)C2=NNc1ccc(S(N)(=O)=O)cc1`, the inhibition is -0.49% in test [1]; 0.68% in test [2]; 1.71% in [3]; 1.05% in test [4]; 0.72% in test [5]; 3.63% in test [6]. The inhibition in test [7] is 4.8%; in test [8], -4.18%; in test [10], -1.19%; in [9], 2.65%.
As for `Nc1ccc(C#Cc2cncnc2Nc2ccc(OCc3cccc(F)c3)c(Cl)c2)cc1`, the inhibition in test [1] is -2.17%; in [2] it was 0.57%; in test [3] it was 1.46%; in [4], 0.83%; in test [5], 0.22%; in [6], 3.57%. Besides, the inhibition in test [7] is 2.79%; in test [8], 0.61%; in [10] it was 2.79%; in [9], -4.23%.
For `Nc1nccc(-c2c(-c3ccc(F)cc3)ncn2CCCN2CCOCC2)n1`, the inhibition stood at 11.2% in test [1]; 9.14% in [2]; 6.55% in [3]; 1.64% in test [4]; 1.75% in test [5]; 5.89% in test [6]. In addition, the inhibition is 4.41% in [7], 3.01% in test [10] and -1.31% in test [9].
Regarding `Cc1ccc(O)cc1Nc1ccnc2ccc(S(C)(=O)=O)cc12`, the inhibition in test [1] is -0.56%; in [2], 9.27%; in [3] it was 13.3%; in test [4], 2.82%; in [5] it was 2.56%; in test [6], 5.79%. Besides, the inhibition in [7] was 6.05%; in test [8], 1.8%; in test [10], 8.34%; in [9], -3.21%.
With `ON=C1CCc2cc(-c3nc(C4CCNCC4)[nH]c3-c3ccncc3)ccc21`, the inhibition is -1.63% in [1]; 2.01% in [2]; 2.16% in test [3]; -0.65% in test [4]; -0.29% in test [5]; -0.94% in test [6]. Also, the inhibition was -0.23% in test [7] and 0.23% in test [9].
Take `NS(=O)(=O)c1ccc(NC=C2C(=O)Nc3ccc4ncsc4c32)cc1`: the inhibition turned out to be 78.9% in test [1]; 7.91% in test [2]; 8.35% in test [3]; 2.5% in test [4]; 4.68% in test [5]; 5.33% in [6]. For the same molecule, the inhibition in test [7] amounted to 6.6%; in test [10], 5.11%; in test [9], 0.36%.
Regarding `Cc1nc(-c2ccccc2)n2nc(NCCCN3CCOCC3)ncc12`, the inhibition in [1] came to 0.4%; in [2] it was 2.24%; in test [3], 6.68%; in test [4], 0.56%; in test [5], 0.27%; in test [6] it was 1.98%. The inhibition was 4.33% in [7], 1.91% in [8], 1.28% in test [10] and -9.04% in [9].
Consider `CN(C)c1cc2c(Nc3ccc4c(cnn4Cc4ccccc4)c3)ncnc2cn1`, for which the inhibition in test [1] is -0.54%; in test [2], 6.36%; in [3], 6.67%; in [4], 0.73%; in [5], 0.51%; in test [6], 3.07%. Further, the inhibition is 3.39% in test [7], -1.52% in [8], -2.02% in test [10] and 4.32% in test [9].
`CN(C)CCCn1c(-c2nonc2N)nc2cnccc21`: the inhibition in test [1] is -1.75%; in [2], 6.36%; in test [3], 9.52%; in test [4] it was 1.48%; in test [5] it was 2.17%; in [6], 4.61%. For the same molecule, the values for the inhibition in test [7], in test [10] and in test [9] were 5.23%, -5.06% and 7.58%, respectively.
In the case of `CN(C)C(=O)O[C@@H]1CN[C@@H](C#Cc2cc3ncnc(Nc4ccc(OCc5cccc(F)c5)c(Cl)c4)c3s2)C1`, the inhibition is 0.17% in test [1]; 1.48% in test [2]; 2.04% in test [3]; 0.43% in test [4]; -0.42% in test [5]; 0.58% in test [6]. For the same molecule, the inhibition in test [7] was -0.38%; in test [8], -5.8%; in test [9] it was 2.87%.
As for `Nc1nccc(-c2c(-c3ccc(F)cc3)nn3cc(C(F)(F)F)ccc23)n1`, the inhibition in test [1] was 0.4%; in test [2], 0.65%; in test [3] it was 2.14%; in test [4], -2.44%; in [5], -1.84%; in test [6] it was -0.02%. The inhibition in [7] is -0.21%; in test [10], -2.91%; in [9] it was 3.48%.
Take `N#Cc1cccc(Nc2nccc(-c3cnn4ncccc34)n2)c1`: the inhibition in test [1] was 3.34%; in test [2] it was 8.03%; in test [3] it was 7.42%; in test [4], 1.67%; in test [5], 3.52%; in test [6], 3.6%. The inhibition in test [7] is 5.22%; in test [8], 0.7%; in test [10], 12.7%; in test [9] it was -4.74%.
As to `COc1cc(/C=N/Nc2ncnc3c2cnn3C(C)C)ccc1O`, the inhibition in test [1] is 3.49%; in [2], 3.62%; in [3], 2.53%; in [4], -0.56%; in test [5] it was -0.45%; in test [6], -3.86%. Also, the inhibition was 1.26% in test [7], 4.69% in [10] and -0.32% in test [9].
For the molecule `CS(=O)(=O)Nc1cccc(-c2ccc3c(NC(=O)C4CC4)n[nH]c3c2)c1`, the inhibition in [1] worked out at 1.22%; in test [2] it was 2.69%; in [3], 3.3%; in test [4], 0.99%; in test [5], 0.37%; in [6], 0.48%. Further, the inhibition was 1.23% in test [7] and -7.16% in test [9].
For `[O-][S+]1CCN(Cc2ccc(-c3ccc4ncnc(Nc5ccc(OCc6ccccc6)c(Cl)c5)c4c3)o2)CC1`, the inhibition is 1.64% in test [1]; 2.5% in test [2]; 4.24% in test [3]; 0.11% in [4]; 0.24% in [5]; 0.99% in test [6]. Besides, the inhibition in [7] is 2.19%; in [8], 2.51%; in [10] it was 1.72%; in test [9], -9.51%.
In the case of `C[C@@H](Oc1cc(-n2cnc3ccc(OCC4CCN(C)CC4)cc32)sc1C(N)=O)c1ccccc1C(F)(F)F`, the inhibition in test [2] was -2.64%; in [3] it was 0.44%; in test [4] it was -1.54%; in test [5] it was -2.14%; in test [6], -1.81%; in test [7], 0.3%. The figures for the inhibition in test [8], in test [10] and in test [9] were -2.43%, -1.92% and 1.47%, respectively.
For the molecule `Cc1ccc(C(=O)NC2CC2)cc1-c1ccc2[nH]ncc2c1`, the inhibition in [1] was -0.24%; in test [2], -0.61%; in test [3] it was -2.6%; in [4] it was -3.3%; in test [5], -4.55%; in test [6], -4.8%. The inhibition in test [7] was -3.91%; in test [8], -4.55%; in test [10], -2.43%; in [9] it was 1.46%.
Turning to `CN(c1ccc(NC(=O)Nc2ccc(OC(F)(F)F)cc2)cc1)c1ccnc(Nc2cccc(S(N)(=O)=O)c2)n1`, the inhibition in test [1] is -3.21%; in test [2] it was 1.61%; in test [3], -0.37%; in test [4], 0.53%; in [5], -1.63%; in test [6], 2.32%. Further, the inhibition in [7] was 0.7%; in [8], -3.24%; in [10] it was 1.16%; in test [9], -3.33%.
With `NS(=O)(=O)c1ccc(Nc2cc(-c3cccc(O)c3)n[nH]2)cc1`, the inhibition was -4.6% in [1]; 9.49% in [2]; 7.81% in test [3]; 3.22% in [4]; 2.59% in test [5]; 6.66% in test [6]. In addition, the inhibition is 6.8% in [7], 3.04% in test [8], -6.9% in [10] and -0.89% in test [9].
On to `FC(F)(F)c1ccc(-c2nn3ncccc3c2-c2ccnc(Nc3ccc4c(c3)OCCO4)n2)cc1`, for which the inhibition in test [1] amounted to 7.92%; in test [2], 4.61%; in test [3] it was 0.84%; in [4], 1.32%; in test [5] it was 1.42%; in test [6], 3.69%. The inhibition was 4.75% in test [7], 6.24% in test [8], 11.3% in [10] and 9.3% in [9].
In the case of `O=C(Nc1ccc(Oc2ccc3[nH]c(NC(=O)c4ccco4)nc3c2)cc1)Nc1cc(C(F)(F)F)ccc1F`, the inhibition in test [1] was 0.33%; in test [2], -2.95%; in test [3], -0.15%; in test [4], 0.17%; in [5], 0.57%; in [6] it was -0.21%. For the same molecule, the inhibition came to 0.34% in [7], 6.4% in test [8], 6.36% in test [10] and 2.79% in test [9].
On to `c1ccc(Cc2nc3ccc(Nc4ncnc5ccccc45)cc3[nH]2)cc1`, for which the inhibition in test [1] was -0.26%; in test [2], 4.28%; in test [3] it was 3.15%; in [4] it was 2.47%; in [5], 2.26%; in test [6], 3.68%. Besides, the inhibition in test [7] was 4.32%; in test [8] it was 5.6%; in [10], 7.77%; in test [9], -3.41%.
As to `N#Cc1c(NC(=O)c2ccccc2F)sc2c1CCCC2`, the inhibition in test [1] is 1.28%; in test [2], -3.89%; in test [3], 1.46%; in [4], -2.11%; in test [5], -1.55%; in [6] it was -2.48%. Moreover, the inhibition is -1.16% in test [7], -5.99% in test [8], -0.86% in test [10] and 2.44% in test [9].
`CC(C)c1ccc(Nc2nccc(-c3cnn4ncccc34)n2)cc1`: the inhibition came out at 2.8% in test [1]; 2.05% in [2]; 3.55% in [3]; 1.06% in test [4]; 0.9% in test [5]; 1.95% in test [6]. In addition, the inhibition is 2.33% in test [7], -3.7% in test [8], 2.48% in test [10] and -6.25% in [9].

The values above are taken from ChEMBL document CHEMBL1961873, “Compounds: GSK PKIS; Assays: Nanosyn kinase panel” (2012).
